Only some compounds are listed: those with a hit (about 7.4% of all), similar ones and a draw of the others.
Rab9 prom act: qHTS Assay for Rab9 Promoter Activators; Huh7 Rab9 promoter-luciferase reporter, luminescence, 24 h; Potency, µM (highest dose often 9.22 µM), for inactives: top-dose activation, negative = inhibition, most hits filed as activators; 2.8% of 320,000 active; also: % of control where 0% means no effect; nearly all actives have a fitted effect of over 60% in size
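Luminescence read-out: Huh7 cells stably expressing Rab9-luciferase, treated 24 h with compound at 37 °C, then lysed with luciferase reagent for 10 min at ambient before reading.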
SMN2 splice enh: qHTS Assay for Enhancers of SMN2 Splice Variant Expression | AID 1458, 2008 | HEK293 SMN2-luciferase splicing reporter, luminescence, 30-36 h | 2.8% of 210,000 active | Potency, µM (doses to about 46.1 µM), for inactives: at the highest dose activity change, positive = activation, actives largely listed as activators; also: % of control where 0% means no effect; nearly all actives have a fitted effect of over 55% in size
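qHTS luciferase splicing reporter: luminescence rises when SMN2 exon 7 is included in transfected HEK293 cells. Compound exposure lasted 30-36 h at 37C, with 4.5 mM final sodium butyrate as control, followed by a ONE-Glo read.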
ELG1 genotox: qHTS screen for small molecules that induce genotoxicity in human embryonic kidney (HEK293T) cells expressing luciferase-tagged ELG1; HEK293T ELG1-luciferase reporter, luminescence, 16 h; Potency, µM (series often up to 46 µM), for inactives: top-dose activity change, positive = activation, actives largely listed as activators; 1.3% of 330,000 active; also: % of control where 0% means no effect; nearly all actives have a fitted effect of over 60% in size
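Step 1: seed 2,000 HEK293T ELG1-luciferase cells per well. Step 2: add compound or DMSO, incubate 16 hr at 37 °C. Step 3: ONE-Glo, 30 min at room temperature, read luminescence.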
NPC1 promoter act: qHTS Assay for NPC1 Promoter Activators. 2.4% of 320,000 active. AID 485313, 2010. Huh7 NPC1 promoter luciferase reporter, 24 h. Potency, µM (highest dose often 9.22 µM), inactives show top-dose activation, most hits filed as activators; also: % of control where 0% means no effect; nearly all actives have a fitted effect of over 60% in size
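Quantitative HTS used a cell-based reporter: Huh7 cells stably bearing the NPC1 promoter upstream of luciferase were treated with compounds for 24 h, and promoter activation was read as luminescence.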
FLuc counter: qHTS profiling assay for firefly luciferase inhibitor/activator using purifed enzyme and Km concentrations of substrates (counterscreen for miR-21 project) | Luciferin 4-monooxygenase (Photinus pyralis), P08659 | purified FLuc, Km substrates, luminescence inhibition | Potency, µM (doses to about 57.5 µM), inactives show at the highest dose activity change, negative = inhibition, usual class: inhibitors | 6.9% of 360,000 active;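 also: plate controls were vehicle for no effect and reference inhibitor for full effect; nearly all actives have a fitted effect of over 55% in size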
Target sequence (P08659 whole entry, looked up): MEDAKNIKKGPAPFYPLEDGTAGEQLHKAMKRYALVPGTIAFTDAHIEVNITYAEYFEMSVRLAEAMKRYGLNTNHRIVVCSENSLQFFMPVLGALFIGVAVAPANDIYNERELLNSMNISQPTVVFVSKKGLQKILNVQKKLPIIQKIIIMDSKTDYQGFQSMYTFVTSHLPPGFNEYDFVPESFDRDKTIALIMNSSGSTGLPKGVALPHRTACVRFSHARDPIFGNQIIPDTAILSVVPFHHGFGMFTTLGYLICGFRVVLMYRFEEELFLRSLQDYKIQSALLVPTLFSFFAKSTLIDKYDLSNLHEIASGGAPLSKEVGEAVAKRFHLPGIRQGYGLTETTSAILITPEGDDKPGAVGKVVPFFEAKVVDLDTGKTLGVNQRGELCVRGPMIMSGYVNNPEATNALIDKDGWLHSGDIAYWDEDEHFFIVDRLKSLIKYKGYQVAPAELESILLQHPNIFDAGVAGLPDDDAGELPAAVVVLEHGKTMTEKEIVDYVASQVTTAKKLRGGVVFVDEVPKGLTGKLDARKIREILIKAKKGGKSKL
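Purified P. pyralis luciferase, 10 nM final, with Km-level 10 uM D-luciferin and 10 uM ATP in 50 mM Tris acetate pH 7.5, 10 mM Mg acetate, 0.01% Tween-20, 0.05% BSA; 6-point qHTS titration about 60 µM downward; luminescence read.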
* marks the source's active call; other numbers are inactive results; u = inconclusive; x = no result given; [ ] = remark or other dose. Calls follow the shape of the dose curve; as a rule, active = well fitted curve in the direction sought with a large enough effect; inconclusive = small, poorly fitted or top-dose-only effect, or another doubt; inactive = no such curve, though single readings can be large; an effect the other way counts as inactive or inconclusive. Potency is read from the fitted curve at half-maximal effect.

SMILES	Rab9 prom act	SMN2 splice enh	ELG1 genotox	NPC1 promoter act	FLuc counter
O=C(CNc1ccccc1)c1ccc([N+](=O)[O-])cc1	-3%	13%	1%	7%	0%
Cc1ccc(/C(O)=C/c2nc3cc(C)ccc3oc2=O)cc1	-4%	x	1%	-2%	12µM*
COc1ccc(/C=N/Nc2ccccn2)c(OC)c1OC	u	u	u	u	17µM*
O=C(C[C@H]1C[C@H](C(=O)N2CCOCC2)[C@@]2(CCC3CCCC3)c3[nH]c4cc(-c5ccco5)ccc4c3CCN2C1=O)NCc1ccco1	x	x	-7%	x	x
CCC(C)c1ccc(NC(=O)Nc2cnccn2)cc1 (configuration not stated)	u	x	u	-6%	6.7µM*
CCOc1ccc2nc(NC(=O)c3cnccn3)sc2c1	0.25µM*	x	u	0.79µM*	1.5µM*
Cc1ccc(NC(=O)C(=O)NCc2ccc(/C=N/NC(=O)c3c(C)nc4ccccn34)o2)cc1	-2%	u	2%	-2%	1.7µM*
Cc1ccc(C(=O)Nc2ccc(Cl)c(-c3nc4ncccc4o3)c2)c(C)c1	x	u	x	x	2.7µM*
OC1CCCN(C(=S)Nc2ccc(SC(F)F)cc2)C1 (configuration not stated)	14%	u	9%	14%	11µM*
CCOc1ccc(-n2nc3cc(C)c(N)cc3n2)cc1	0.45µM*	x	u	0.45µM*	0.34µM*
Nc1nc(SCC(=O)Nc2ccccc2)nc2nc3c(cc12)CCCC3	22%	u	3%	10%	u
C=CCc1ccccc1OCCn1nnc2ccccc21	6%	x	0%	0%	-8%
Nc1cc(=O)[nH]c2nnc(SCC(=O)Nc3cccc4ccccc34)n12	1%	x	-2%	3%	7%
CCc1ccccc1Nc1nn2c(=O)c3ccc(C(=O)NCCC4=CCCCC4)cc3nc2s1	x	x	x	x	-3%
Clc1cccc(Nc2nc(-c3ccncc3)nc3ccccc23)c1	-3%	x	2%	-3%	-1%
O=C(NCC1(O)CCCCC1)C1CCC(=O)N(Cc2cccc(C(F)(F)F)c2)C1 (configuration not stated)	-3%	x	-2%	3%	2%
O=c1[nH]c(-c2cccnc2)nc2sc(-c3ccccc3)cc12	26%	29%	u	-23%	4.8µM*
CCCCCCCCSc1nnc(-c2ccc(OC)cc2)o1	1%	-15%	-1%	-2%	1%
CN(C)c1ccc(C(=O)OCC(=O)NCCCc2ccccc2)cc1	-2%[1.84 µM]	x	1%	-4%	-14%
CC(=O)Nc1ccc(N/C=C(\C=O)c2nc3ccccc3o2)cc1	19%	x	1%	-2%	6%
CCOC(=O)c1c(C)[nH]c(C(=O)OCc2csc(CC(=O)Nc3ccccc3C)n2)c1C	0%	x	2%	8%	u
COCCNC(=O)Cn1c(=O)oc2cc(S(=O)(=O)N3CC(C)CC(C)C3)ccc21 (configuration not stated)	5%	x	2%	-4%	4%
Cc1cnc(-c2nnc(N(C)C(=O)C3CCCO3)s2)cn1 (configuration not stated)	28%	-13%	13%	20%	-13%
O=c1c(-c2ccc(O)cc2)coc2cc(O)cc(O)c12	13µM*	25µM*	16µM*	5.8µM*	21µM*
O=C1CN(S(=O)(=O)c2cccc(Cl)c2Cl)c2ccccc2N1	2%	x	1%	0%	-1%
Cc1ccccc1-c1nnc(SCc2ccccc2F)o1	3.5µM*	13µM*	u	3.2µM*	1.9µM*
C(=N\n1cnnc1)/c1cn(-c2cccs2)nc1-c1ccccc1	8%	u	u	14%	7.6µM*
C/C(=N\Nc1cccc2cccnc12)c1ccccc1O	u	25µM*	u	14%	1.2µM*
O=C(c1cc(-c2cccs2)on1)N1CCN(c2ccc(F)cc2)CC1	1%	-53%	-7%	3%	24µM*

High-throughput results deposited in PubChem BioAssay by National Center for Advancing Translational Sciences (NCATS).
